Results filed as inconclusive are left out. Values without a mark were called inactive. Calls come from the whole dose curve; as a rule, active = well fitted inhibition curve with a large enough effect; inconclusive = small, poorly fitted or top-dose-only effect; inactive = no such curve, though single readings can be large or run the other way.
Test: NS1 protein of Zika virus - qHTS assay to identify small molecule inhibitors in human HEK 293 cells (AID 1347053);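 note: plate controls were infected untreated cells for no effect and uninfected cells for full effect; nearly all actives have a fitted effect of over 55% in size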
Conditions: HEK293 ZIKV MR766 infection, NS1 TR-FRET, 24 h; series mostly up to 46.1 µM; activity change, negative = inhibition: at the top concentration
Outline: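 Inhibition of NS1 expression was scored in HEK 293 cells given compound 1 h ahead of MR766 virus (MOI = 0.5). Following 24 h at 37 C, two anti-NS1 antibodies generated a TR-FRET signal, scaled between uninfected and infected controls.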

Compound | activity change, negative = inhibition
COc1cc2nc(Cl)nc(N)c2cc1OC | 2.2%
CCN1CCCC1CN (configuration not stated) | -3.63%
Nc1ccc(C(=O)OCC(O)CO)cc1 (configuration not stated) | 0.975%
CCCc1ccc(OCC(=O)N2CCN(C(=O)COc3ccc(CCC)cc3OC)CC2)c(OC)c1 | -4.42%
CN1CCCN(C(c2ccccc2)c2ccc(Cl)cc2)CC1 (configuration not stated) | 0.804%
CCOC(=O)C(=O)CCc1ccccc1 | -6.27%
CCC(=O)O[C@H]1[C@H](O[C@@H]2[C@@H](C)[C@H](O[C@H]3C[C@@](C)(OC)[C@@H](O)[C@H](C)O3)[C@@H](C)C(=O)O[C@H](CC)[C@@](C)(O)[C@H](O)[C@@H](C)C(=O)[C@H](C)C[C@@]2(C)O)O[C@H](C)C[C@@H]1N(C)C | -5.45%
CCN(CC)CCNC(=O)c1ccc(NS(C)(=O)=O)cc1 | -11.3%
CCCCN(CCCC)C(C(N)=O)c1ccc(OC)cc1 (configuration not stated) | -0.798%
Cc1ccc2ccc(Cl)cc2n1 | -14.8%
N#Cc1cc(NC(=O)C(=O)O)c(Cl)c(NC(=O)C(=O)O)c1 | -4.49%
CC(C)(C)c1ccc(O)c(O)c1 | 7.1% [at 92.8 µM]
COc1cc(OC)nc(O[C@H](C(=O)O)C(OC)(c2ccccc2)c2ccccc2)n1 | 0.733%
NS(=O)(=O)c1cc2c(cc1Cl)CN(C1CCCCC1)C2=O | -0.787%
CCCCC(=O)OCC(=O)[C@H]1[C@H](C)C[C@H]2[C@@H]3C[C@H](F)C4=CC(=O)C=C[C@]4(C)[C@@]3(F)[C@@H](O)C[C@@]21C | -0.159%
CCOC(=O)O[C@]1(C(=O)OCCl)CC[C@H]2[C@@H]3CCC4=CC(=O)C=C[C@]4(C)[C@H]3[C@@H](O)C[C@@]21C | -15.2%
COc1ccccc1N1CCN(CC(O)COc2cc(OC)c(OC)c(OC)c2)CC1 (configuration not stated) | 4.08%
CNC[C@H](O)[C@@H](O)[C@H](O)[C@H](O)CO | 1.59%
CCCCNc1ccc(C(=O)OCCN(CC)CC)cc1 | 0.656%

Compound | activity change, negative = inhibition
CC(C)C(=O)Nc1cccc(C2CN3CCSC3=N2)c1 (configuration not stated) | -1.57%
COc1cc(/C=C/C(N)=O)cc(OC)c1OC | -13%
C=CCOc1cc(Cl)ccc1C(=O)NCCN(CC)CC | -0.745%
CC(C)C(=O)Nc1cccc(C(F)(F)F)c1 | 11.5%
O=C(CCC1CCN(Cc2ccccc2)CC1)c1ccc2c(c1)NCCCC2 | 11.1%
O=C(O)CCCC[P+](c1ccccc1)(c1ccccc1)c1ccccc1 | 4.61%
CC(=O)N(c1onc(C)c1C)S(=O)(=O)c1ccc(N)cc1 | 2.49%
CCCCCN(CCCOC)C(=O)C(CCC(=O)O)NC(=O)c1ccc(Cl)c(Cl)c1 (configuration not stated) | 4.21%
N#CC1(c2ccc(F)cc2)CCC(=O)CC1 | 3.34%
Cc1onc(-c2ccccc2)c1C(=O)Cl | -4.25%
Cc1cccc(C)c1NC(=O)c1ccc(N)cc1 | -10.2%
Cc1cccc(OCC(O)CNC(C)(C)C)c1C (configuration not stated) | -8.87%
CC(COc1ccccc1)NN (configuration not stated) | -3.66%
CCOC(=O)N1CCC(Nc2ccc(Cl)cc2N)CC1 | 2.29%
CCOC(=O)C(=O)CCCCCCl | 4.99%
COC(=O)c1cc(Cl)ccc1NS(=O)(=O)C(F)(F)F | 0.451%
CC(C)C(=O)OCc1cccc(OC(=O)[C@@H]2N3C(=O)[C@@H](NC(=O)Cc4ccccc4)[C@H]3SC2(C)C)c1 | -3.78%
C[C@H]1C[C@H](O)c2ccsc2S1(=O)=O | -14.6%
